Screening results as filed in PubChem BioAssay.
Only a sample is shown.
aSyn UTR act: Activators working through SNCA 5'UTR binding (MLPCN) | alpha-synuclein 5'UTR reporter, activators screen | hit rate 7.1% among 300,000 | activity score, % (tested at 7.5 µM), hits read low | AID 1814; in the data active = activity score below about -60%
Active calls of the source: *.

SMILES | aSyn UTR act
CC(C)Cc1ccc(/C=C/C(=O)NC2CC2)cc1 | -108*
N/C(=N\OC(=O)c1ccc([N+](=O)[O-])cc1)c1ccc(Br)cc1 | -81*
O=C(CC(SCc1ccco1)c1ccc(O)cc1)c1cccs1 (stereo not drawn) | -168*
Cc1cc2c(C)nc(-c3ccccc3)nc2o1 | -167*
COc1ccc(-c2csc(NC(=O)CSc3n[nH]c(C)n3)n2)cc1 | -104*
Cc1nc(NC(=O)C(C)Oc2cccc(Cl)c2)sc1C(=O)N(C)C (stereo not drawn) | -65*
COc1ccc(C(=O)CC(=O)C(=O)Nc2ccc(C)c(C)c2)cc1 | -63*
CCC[C@H](CN[C@@H](CNC)[C@H](C)CC)NCCc1cc(C(F)(F)F)cc(C(F)(F)F)c1 | 124
Cc1c(OCc2ccccc2)c(=O)ccn1Cc1ccccc1 | -111*
COc1ccccc1C(=O)Nc1ccc2c(c1)OCCO2 | -124*
CCOc1ccc(N(CC(=O)Nc2cccc(C)c2)S(C)(=O)=O)cc1 | -86*
Cc1c(C(=O)NCc2ccccn2)oc2ccccc12 | -138*
COCCNC(=O)C(c1ccncc1)N(C(=O)c1sc(C)nc1C)c1cccc(C)c1 (stereo not drawn) | -90*
Cc1c(C(=O)NC2CCC(C)CC2)oc2ccccc12 (stereo not drawn) | -143*
Cc1ccc(C(=O)Nc2ccc(N3CCOCC3)nc2)cc1 | -71*
Cc1cc(-c2nc3ncccc3o2)ccc1NC(=O)CC(C)C | -75*
CN(C(=O)COC(=O)c1cc(-c2ccc(Cl)s2)nc2ccccc12)C1CCS(=O)(=O)C1 (stereo not drawn) | -82*
Nc1ccc(-c2nnn(Cc3ccccc3F)n2)cc1 | -71*
CNc1nnc(CSc2nc3ccccc3s2)s1 | -88*
Cc1ccc2nc(-c3ccc(NC(=O)CN(c4ccccc4C)S(C)(=O)=O)cc3)sc2c1 | -164*
Cc1cc(N(C)/N=C/c2ccccc2O)nc(-c2ccccc2O)n1 | -97*
Cc1cccc(NC(=O)C(=O)NCc2ccccn2)c1 | -70*
COc1cccc2cc(-c3ccnc(N)n3)oc12 | -80*
Cc1cc(C)n(-c2nc3ccccc3s2)n1 | -168*
Cc1ccc(NC(=O)c2ccc(S(=O)(=O)NCc3ccco3)cc2)nc1 | -131*
SMILES | aSyn UTR act
COc1ccc(OCCSc2nc(N)cc(N)n2)cc1 | -103*
O=C(Nc1ccc2c(c1)CCC2)c1cnc(Cl)c(Cl)c1 | -190*
COc1ccc(C(NC(=O)C(C)C)c2ccc3cccnc3c2O)cc1 (stereo not drawn) | 79
c1ccc(Nc2nc(-c3ccccc3)ns2)cc1 | -144*
CCCCc1nnc(NC(=O)C2=COCCO2)s1 | -64*
Cc1ccnc(NS(=O)(=O)c2ccc(NC(=O)COc3ccccc3)cc2)n1 | 68
Cc1ccc(C(=O)Nc2cc3ccccc3oc2=O)cc1 | 111
COc1ccc(C(=O)Nc2cc(-c3ccc(C)cc3)no2)cc1 | -65*
Cc1nc2cc(NC(=O)Nc3nccs3)ccc2n1C | -99*
COc1ccc(C2=NCN(c3ccc(C)cc3)C(=S)N2)cc1 | -138*
Cc1cccc(C(=O)NC2CCCCCCC2)c1 | -214*
COC(=O)c1ccc(N=Cc2c(-c3ccccc3)[nH][nH]c2=O)cc1 | -216*
N/C(=N\OCc1ccc([N+](=O)[O-])cc1)c1ccncc1 | -83*
O=C(Nc1nnc(Cc2ccccc2)s1)c1ccccc1 | -160*
Cc1ccc(NC(=O)Nc2cccs2)c(Cl)c1 | -201*
Cc1ccc(NC(=O)C2COc3ccccc3O2)cc1 (stereo not drawn) | -154*
CC(C)(C)c1ccc(C(=O)Nc2sc3c(c2C(=O)O)CCC3)cc1 | 95
COC(=O)N1N=C(c2ccc(Br)cc2)CC1(O)C(F)(F)F (stereo not drawn) | -126*
CCC1CCCCN1C(=O)CCCOc1ccccc1 (stereo not drawn) | -113*
CC(C)(O)C#Cc1ccc(C(=O)NC2CCCCC2)s1 | -98*
Cn1cccc1-c1nc2ccc(NC(=O)c3ccccc3)cc2[nH]1 | -124*
O=C(COc1ccccc1)Nc1nc2ccccc2[nH]1 | -150*
COc1ccccc1N=C(C)C1=C(O)CC(c2ccccc2)CC1=O (stereo not drawn) | 122
O=C(Cc1ccc(-c2ccccc2)cc1)Nc1ncccc1O | -97*
Cc1cccc(N/N=C2/COC(C)(C)CC2=O)c1 | -101*
SMILES | aSyn UTR act
CCOc1ccc2c(c1)OC(c1ccc(C)cc1)(C(F)(F)F)NC2=O (stereo not drawn) | 96
COc1ccc(NCc2nc3ccccc3n2CCOc2ccccc2)cc1 | -207*
CCc1c(C)nc2cc(-c3ccc(Cl)cc3)[nH]n2c1=O | -98*
COc1ccccc1-c1cc(C(=O)Nc2ccc(F)cc2F)no1 | -155*
COc1ccccc1C(=O)Oc1ccccc1C(=O)Nc1ccccc1 | -163*
Cc1c(C(=O)Oc2ccc(-c3cnc4ccccc4n3)cc2)cccc1[N+](=O)[O-] | -108*
Cc1ccc(COn2c(-c3ccc(Cl)cc3)nc3ccc([N+](=O)[O-])cc32)cc1 | -198*
Cc1ccc(CN2C3CCCC2CC(NC(=O)c2ccc(C)cc2)C3)cc1 (stereo not drawn) | -163*
O=C(/C=C/c1ccc(Cl)cc1Cl)Nc1ccncc1 | -280*
COc1cccc(NC(=O)c2ccc3snnc3c2)c1 | -105*
CCS(=O)(=O)N1Cc2ccccc2CC1C(=O)Nc1cccc(OC)c1 (stereo not drawn) | -87*
Nc1c(C(=O)Nc2ccc(S(=O)(=O)N3CCCC3)cc2)sc2nc3ccc(OC(F)(F)F)cc3cc12 | 109
Cc1ccc(N=C2C(=S)N(c3ccc(C)cc3)C(=N)N2/N=C/c2ccc(Cl)cc2)cc1 | -156*
O=C(c1ccc2ccccc2c1)N1CCN(Cc2ccccc2)CC1 | -85*
Nc1ccc2oc(-c3cccc4ccccc34)nc2c1 | 71
O=C(OCc1nc2ccccc2s1)c1cccs1 | -197*
CN(CCc1cnn(C)c1)Cc1cn[nH]c1-c1ccc(-c2ccccc2)cc1 | -84*
O=c1c2ccccc2nc(-c2ccco2)n1Cc1ccccc1 | -214*
Cc1ccc(N=Nc2c(N)nn(-c3ccccc3)c2N)cc1 | -183*
COc1nn(-c2ccccc2)c(=O)c(Cl)c1Cl | -347*
CCOC(=O)c1ccc2c(c1)[nH]c(=S)n2CC | -64*
CC(=O)NC(=S)Nc1ccc(NC(=O)COc2ccc(Cl)cc2Cl)cc1 | -62*
CN(CC(=O)Nc1cccc(F)c1)C(=O)CCCNC(=O)c1ccc(Cl)cc1 | -91*
Cc1cccc(NC(=O)c2ccc3c(c2)OCCO3)c1C | -113*
CN1CCN(c2ccc(NC(=O)Cc3ccccc3)cc2)CC1 | -68*
SMILES | aSyn UTR act
O=C(NC1CCCCCCC1)c1ccc(F)cc1 | -197*
COc1ccccc1N1C(=O)S/C(=C\c2ccc(C)s2)C1=O | -135*
O=[N+]([O-])c1ccccc1-c1cc(-c2ccccc2O)n[nH]1 | -256*
S=C(Nc1ccccc1)Nc1ccc(OCc2ccc(Cl)cc2Cl)cc1 | 96
CCCCCN=Cc1c(C)[nH]n(-c2nc3ccccc3s2)c1=O | 62
COc1ccc(C(=O)/C=C/C(=O)N(CC(=O)NC2CCCCC2)Cc2ccc(F)cc2)c(O)c1 | 72
Cc1nc(C)c(-c2csc(Nc3ccccn3)n2)s1 | -85*
O=C1OC(c2ccccc2)=C/C1=C/N1CCCCC1 | -185*
CC(=O)/C=C/c1ccccc1Oc1c(F)c(F)nc(F)c1F | -94*
O=C(N/N=C1\CCCCc2ccccc21)c1ccccn1 | -92*
Cc1cccc2c(N=Nc3ccccc3)c(O)[nH]c12 | -112*
COc1cc(OC)cc(-c2cc3nc(C)cc(N4CCN(C(=O)c5ccco5)CC4)n3n2)c1 | -70*
CCN1CCN(CCCNC(=O)c2ccc(/C=C3/Oc4ccccc4N(Cc4cccc(C)c4)C3=O)cc2)CC1 | 101
O=C(Nc1nccs1)c1ccc(N2CCOCC2)c([N+](=O)[O-])c1 | -80*
Cc1ccc(-n2nc3c(=O)n(CCCC(=O)NCc4ccc(Cl)cc4)nc(C)c3c2C)cc1 | 62
CC1=CC(C)(C)N(C(=O)CNC2CCCC2)c2cc(C)ccc21 | -107*
N/C(=N\OC(=O)C12CC3CC(CC(C3)C1)C2)c1ccccc1 | -134*
CN(C)c1ccc(N/C=C/C(=O)C(C)(C)C)cc1 | -78*
C=CCNc1nc(C(=O)OCC(=O)c2ccc(OC)cc2OC)cs1 | -82*
N#Cc1c(NC(=O)CCCC(=O)O)sc2c1CCCCC2 | 90
O=C(N/N=C\c1ccco1)Nc1cccc(Cl)c1 | -131*
